{
  "source": "PubChem BioAssay (NCI)",
  "note": "Compounds without any hit were thinned out: in the full panel of roughly 83,000, 20% have a hit.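 Single-dose data. Exposure time 48 hours. Values below 10 considered active.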 Unmarked numbers belong to inactive results. The source made the active and inactive calls.",
  "data": [
    {"system": "NCI-H460 lung", "assay": "NCI-60 one-dose screen, 48 h (100 = growth as untreated, 0 = no growth, -100 = all killed)", "conditions": "10 µM unless noted", "values": [
      {"compound": "COc1cccc2cc(-c3nc(C4CCC(C(=O)O)CC4)n4ncnc(N)c34)[nH]c12", "note": "(centres undefined)", "growth": "11.1%"},
      {"compound": "CNC(=O)c1cc(Oc2ccc3nc(NC(=O)Nc4ccc(Cl)c(C(F)(F)F)c4)sc3c2)ccn1", "growth": "3.45% (active)"},
      {"compound": "C[C@@H](Oc1cc(-n2cnc3ccc(CN4CCN(C)CC4)cc32)sc1C(N)=O)c1ccccc1C(F)(F)F", "growth": "8.47% (active)"},
      {"compound": "Oc1ccc(C(c2ccc(O)cc2)C(Cl)(Cl)Cl)cc1", "growth": "98.2%"},
      {"compound": "C[C@H](NC(=O)c1c(N)nn2cccnc12)c1cc2cccc(C#Cc3cnn(C)c3)c2c(=O)n1-c1ccccc1", "growth": "30.4%"},
      {"compound": "COc1cc(CCc2cc(NC(=O)c3ccc(N4C[C@@H](C)N[C@@H](C)C4)cc3)n[nH]2)cc(OC)c1", "growth": "24.6%"},
      {"compound": "CNC(=O)CN1CCC(Oc2cc3c(Nc4cccc(Cl)c4F)ncnc3cc2OC)CC1", "growth": "89.9%"},
      {"compound": "Cc1oc2c(C(=O)N/N=C\\c3ccc(O)cc3O)c[nH]c2c1C", "growth": "4.29% (active)"},
      {"compound": "CCCCCc1ccc(C)cc1OC(=O)CCl", "growth": "104%"},
      {"compound": "COc1cc2ncnc(Oc3cccc(NC(=O)Nc4cc(C(C)(C)C(F)(F)F)on4)c3)c2cc1OC", "growth": "34.3%"},
      {"compound": "COc1cc(Nc2ncc3c(n2)-c2ccc(Cl)cc2C(c2c(F)cccc2OC)=NC3)ccc1C(=O)O", "growth": "30.7%"},
      {"compound": "CC[C@H](Nc1ncnc2nc[nH]c12)c1nc2cccc(F)c2c(=O)n1-c1ccccc1", "growth": "79.9%"},
      {"compound": "CN1CCN(CCOc2cc(OC3CCOCC3)c3c(Nc4c(Cl)ccc5c4OCO5)ncnc3c2)CC1", "growth": "89.9%"},
      {"compound": "Nc1nc(Nc2ccccc2)c(C=Nc2ccccc2)c(=O)[nH]1", "growth": "102%"},
      {"compound": "CNC(=O)c1cc(Oc2cccc3nc(Nc4ccc(Oc5ccccc5)cc4)ccc23)ccn1", "growth": "61.9%"},
      {"compound": "CN1CC[C@@H](c2c(O)cc(O)c3c(=O)cc(-c4ccccc4Cl)oc23)[C@@H]1CO", "growth": "4.14% (active)"},
      {"compound": "Cc1[nH]n(C(N)=S)c(=O)c1N=Nc1ccc(S(=O)(=O)Nc2ccncn2)cc1", "growth": "100%"},
      {"compound": "COCCN1CCN(Cc2ccc(-c3n[nH]c4c3C(=O)c3c(NC(=O)NN5CCOCC5)cccc3-4)cc2)CC1", "growth": "-68.7% (active)"},
      {"compound": "CN(c1ncccc1CNc1nc(Nc2ccc3c(c2)CC(=O)N3)ncc1C(F)(F)F)S(C)(=O)=O", "growth": "-36.9% (active)"},
      {"compound": "COc1cc(N2CCC(N3CCN(C)CC3)CC2)ccc1Nc1ncnc(Nc2ccccc2S(=O)(=O)C(C)C)n1", "growth": "102%"},
      {"compound": "O=C(COc1ccc(/C=C2\\Cc3ccc(Cl)cc3C2=O)cc1)Nc1nccs1", "growth": "95.2%"},
      {"compound": "O=C(c1ccc(/C=C/c2n[nH]c3ccccc23)cc1)N1CCNCC1", "growth": "10.7%"},
      {"compound": "O=C(O)C1(Cc2cccc(Nc3nccs3)n2)CCC(Oc2cccc(Cl)c2F)CC1", "note": "(centres undefined)", "growth": "15.2%"},
      {"compound": "Cc1cc(O)cc(-c2c(-c3ccnc(-c4cccnc4)c3)cnn2C)c1", "growth": "67.4%"},
      {"compound": "Cc1c(CN2CCN(C(=O)[C@H](C)O)CC2)sc2c(N3CCOCC3)nc(-c3cnc(N)nc3)nc12", "growth": "3% (active)"},
      {"compound": "CN1CCN(c2ccc(C(=O)Nc3n[nH]c4ccc(Cc5cc(F)cc(F)c5)cc34)c(NC3CCOCC3)c2)CC1", "growth": "-80.3% (active)"},
      {"compound": "C#Cc1cccc(Nc2ncnc3cc(OCCOC)c(OCCOC)cc23)c1", "growth": "55.8%"},
      {"compound": "COc1ccc(Nc2ncccc2NC(=O)c2cn(Cc3cccc(Oc4ccccc4)c3)nn2)cc1", "growth": "96.5%"},
      {"compound": "O=C1NC(=O)[C@@H](c2cn3c4c(cccc24)CCC3)[C@@H]1c1c[nH]c2ccccc12", "growth": "5.41% (active)"},
      {"compound": "Cc1cc(-c2cc(O)ccc2Cl)cc2nnc(Nc3ccc(OCCN4CCCC4)cc3)nc12", "growth": "-81.6% (active)"},
      {"compound": "C=CCN(/C=C1/C(=O)O[C@H](COC)[C@@]2(C)C1=C(O)C(=O)C1=C2[C@H](OC(C)=O)C[C@]2(C)C(=O)CC[C@@H]12)CC=C", "growth": "11.2%"},
      {"compound": "CNC(=O)c1nn(C)c2c1C(C)(C)Cc1cnc(Nc3ccc(N4CCN(C)CC4)cc3)nc1-2", "growth": "7.46% (active)"},
      {"compound": "CC(C)Nc1cc(-c2c[nH]c(C(=O)N[C@H](CO)c3cccc(Cl)c3)c2)c(Cl)cn1", "growth": "25.2%"},
      {"compound": "COc1ccc(Cc2cc(-c3ccccc3C)n[nH]c2=O)cc1", "growth": "105%"},
      {"compound": "CC(C)[C@@H]1CC[C@@H]2[C@@H]1[C@H](OC(=O)/C=C/c1ccccc1)[C@]1(C(C)C)C[C@@H](OC(=O)CO)[C@@]2(C)O1", "growth": "89.3%"},
      {"compound": "Cc1ncc(-c2ccnc(Nc3ccc(S(C)(=O)=O)cc3)n2)n1C(C)C", "growth": "-17.2% (active)"},
      {"compound": "C/C=C/C=N/NC(=S)Nc1ccccc1", "growth": "112%"},
      {"compound": "Cc1nn(-c2ccccc2)c2c1N=c1s/c(=C\\c3cn(-c4ccccc4)nc3-c3ccc(Cl)cc3)c(=O)n1C(C)N2", "note": "(centres undefined)", "growth": "93%"},
      {"compound": "COc1cc2c(cc1OCCCN1Cc3ccc(OCCCCC(=O)N4CCC(CCN5CCCC5)CC4)cc3C1)N=C(N)C21CCCC1", "growth": "102%"}
    ]}
  ]
}
